Compounds with a hit are over-represented: about 5.7% of the library has one in this group of screens.
HT1080 IDH1KD tx = qHTS for induction of synthetic lethality in tumor cells producing 2HG: qHTS for the HT-1080-IDH1KD cell line | Potency, µM (top dose mostly 46.1 µM), for the others: top-dose activity, negative = toxicity, most hits filed as cytotoxic | 2% of 360,000 active | HT-1080 IDH1 knockdown viability, ATP luminescence, 48 h | AID 686971, 2013;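 note: 0% = DMSO wells and -100% = cell-free medium wells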
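IDH1KD HT-1080 cells, 750/well, RPMI + 5% FBS; compound pinned after 2 h settling; 48 h, 37 °C; CellTiter-Glo luminescence; % activity normalised to DMSO and no-cell wells; curves fitted, classed by r2 and efficacy.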
HT1080NT lethal = qHTS for induction of synthetic lethality in tumor cells producing 2HG: qHTS for the HT-1080-NT fibrosarcoma cell line | HT-1080-NT fibrosarcoma viability, CellTiter-Glo ATP luminescence, 48 h | Potency, µM (series often up to 46.1 µM), for the others: top-dose activity, negative = less viability, hits mostly cytotoxic | 1.6% of 360,000 active;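 note: NT is the 2HG producing partner of a matched IDH1 knockdown line; 0% = DMSO-treated cells and -100% = media-only wells without cells; nearly all actives have a fitted effect of over 55% in size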
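HT-1080-NT; 750 cells/well; 5% FBS RPMI; 48 h compound, 37 degrees C; CellTiter-Glo luminescence; curve fitting and curve-class assignment.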
KB-V1 cytotox = qHTS assay for MDR1-selective chemotherapeutics: Primary screen using the drug-selected MDR subline cells KB-V1; KB-V1 MDR cells viability, CellTiter-Glo, 72 h; Potency, µM (highest dose often 46.1 µM), most hits filed as cytotoxic; 3.4% of 400,000 active; AID 1347076, 2019; note: nearly all actives have a fitted effect of over 60% in size
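Cells of the MDR subline KB-V1 are plated, dosed with compound at multiple concentrations, and incubated 72 h at 37 degrees C; CellTiter-Glo is then added and luminescence read after 10 min.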
KB-3-1 cytotox = qHTS assay for MDR1-selective chemotherapeutics: Primary screen using the parental adenocarcinoma cell KB-3-1. 1.4% of 400,000 active. Potency, µM (doses to about 46.1 µM), most hits filed as cytotoxic. KB-3-1 viability, CellTiter-Glo ATP luminescence, 72 h; note: nearly all actives have a fitted effect of over 60% in size
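Screening of KB-3-1 cells (DMEM, 10% FBS, phenol-red free) ran from lowest to highest compound concentration; after 72 h at 37 °C viability was read luminescently and curves fitted.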
* marks the source's active call; other numbers are inactive results; i = inactive; ? = inconclusive; / = not tested or not shown. Calls come from the whole dose curve; as a rule, active = well fitted curve in the direction sought with a large enough effect; inconclusive = small, poorly fitted or top-dose-only effect, or another doubt; inactive = no such curve, though single readings can be large; an effect the other way counts as inactive or inconclusive. Unless noted, % is set by controls: 0 for no effect and ±100 for the full control effect; potency is the fitted concentration of half-maximal effect.

SMILES	HT1080 IDH1KD tx	HT1080NT lethal	KB-V1 cytotox	KB-3-1 cytotox
Cc1ccc(-n2nnnc2Sc2ccc(S(=O)(=O)NCCN(C)C)cc2[N+](=O)[O-])cc1	23.1µM*	?	?	i
O=C(Nc1cc([N+](=O)[O-])ccc1Cl)C(Sc1ccccc1)c1ccccc1 (stereo not drawn)	-8.9%	-9.2%	14.6µM*	i
COc1cc(C2C(C(=O)OC(C)C)=C(C)N=C3SCCC(=O)N32)ccc1OCc1ccccc1 (stereo not drawn)	/	/	i	i
Cn1c(SCC(=O)NCc2ccccc2)ncc(C(=O)Nc2ccccc2)c1=O	-2.7%	-4.5%	i	i
c1ccc(CN2CCC(Nc3nc(-c4cccnc4)nc4ccccc34)CC2)cc1	20.6µM*	?	?	?
COc1ccc2cc(C(C)C(=O)N3CCC(C)CC3)ccc2c1 (stereo not drawn)	?	14.6µM*	?	20.6µM*
O=C(Nc1cc(S(=O)(=O)N2CCOCC2)ccc1N1CCCC1)c1cc(F)c(F)cc1Cl	-0.2%	-7.3%	16.4µM*	i
O=C(NCc1ccc(Cl)cc1)C1CCCN(c2ncnc3onc(-c4ccc(F)cc4)c23)C1 (stereo not drawn)	/	/	i	i
CC(C)(C)C(=O)N1N=C(c2ccc(NS(C)(=O)=O)cc2)CC1c1cccs1 (stereo not drawn)	16.4µM*	?	?	i
Cc1nn(C(=O)c2ccccc2)c(C)c1S(=O)(=O)N1CCOCC1	/	/	i	i
O=C(NCc1cccs1)c1cc(-c2ccccc2)nc2ccccc12	-0.6%	-4.1%	?	i
Cc1sc2nc(SCC(=O)C(C)(C)C)n(Cc3ccco3)c(=O)c2c1C	6.31µM*	7.08µM*	2.59µM*	?
CC(C)Cn1c(-c2csc3c2CCCC3)n[nH]c1=S	0.1%	17.0%	20.6µM*	i
CC(=O)Nc1cc(-c2ccc(N)cc2)cn2c(-c3cccc(C(F)(F)F)c3)cnc12	-16.9%	-2.5%	i	i
COc1ccccc1N1CCN(C(=O)c2ccc3nc[nH]c3c2)CC1	4.1%	14.7%	i	i
Cn1c(=N)n(CC(=O)c2ccc(Br)s2)c2ccccc21	?	25.9µM*	?	?
COc1ccc(CN(C)CC2CCCN(CCc3ccc(Cl)cc3)C2)cc1OC (stereo not drawn)	16.4µM*	29.1µM*	i	?
CN1CCN(C2=Cc3ccccc3Sc3cc(F)ccc32)CC1	?	15.8µM*	?	?
COc1ccc(-c2noc(-c3ccc(NC4CCCCC4)c([N+](=O)[O-])c3)n2)cc1	/	/	?	i
CCOCCn1ccc2c(OCC(=O)Nc3cccc(F)c3)cccc2c1=O	/	/	i	i
COC(=O)C1(c2ccccc2)NC(c2cccs2)C2C(=O)N(C)C(=O)C21 (stereo not drawn)	3.6%	5.1%	i	i
Nc1nc(N)c2nc(-c3ccccc3)c(N)nc2n1	2.91µM*	2.31µM*	i	i
COc1ccc(-n2ncc(C(=O)NCCCN3CCCCC3)c2C2CCN(C(=O)OC(C)(C)C)CC2)cc1	/	/	i	i
Cc1ccc(-n2c(SCCC(C)C)nc3sc4c(c3c2=O)CC(C)(C)OC4)cc1	/	/	?	i
Clc1ccccc1-c1nnc2sc(-c3ccc4c(c3)OCO4)nn12	?	?	8.2µM*	20.6µM*
SMILES	HT1080 IDH1KD tx	HT1080NT lethal	KB-V1 cytotox	KB-3-1 cytotox
Cc1noc(C)c1COc1ccccc1C(=O)N1CCN(S(=O)(=O)c2ccccc2C#N)CC1	-1.2%	-3.4%	14.6µM*	i
CCOc1ccc(-n2c(C)nnc2SCC(=O)N(CC)CC)cc1	9.4%	10.8%	16.4µM*	i
CC(C)(C)c1ccc(SC2=C[C@@]3(O)CC[C@@H](O)[C@@](Sc4ccc(C(C)(C)C)cc4)(C2=O)[C@H]3O)cc1	14.6µM*	16.4µM*	13µM*	?
COc1ccc(C)cc1NC(=O)c1nn(-c2ccccc2)cc1OC	14.6µM*	14.6µM*	?	?
COc1ccc(S(=O)(=O)N2CCC(C(=O)Nc3ccc4c(c3)OCCO4)CC2)cc1OC	-21.1%	-14.8%	18.4µM*	i
CN(C)CCNC(=O)COc1cccc2c1OC(C)(C)C2	12.4%	10.5%	i	i
O=C(Cn1nc(-c2ccccc2)ccc1=O)NCCN1CCN(c2cccc(Cl)c2)CC1	?	-18.0%	5.8µM*	i
O=C(O)CCc1ccc2ccccc2c1	/	/	i	i
O=C(Nc1ccc(OC(F)F)cc1)c1cc(S(=O)(=O)N2CCOCC2)ccc1N1CCCC1	0.6%	-8.5%	9.2µM*	i
COc1ccc(C)cc1-n1nnnc1SCC(=O)c1ccc2c(c1)OCCO2	-4.5%	-0.1%	?	i
COc1cccc(C=NNC(=O)c2ccncc2)c1O	1.46µM*	?	i	20.6µM*
CCC(CC)NCc1ccc2c(c1)c1ccccc1n2CC	-10.6%	-19.8%	?	i
O=C(Nc1cc(S(=O)(=O)N2CCCCC2)ccc1O)c1ccccc1NS(=O)(=O)c1ccc(F)cc1	?	?	i	i
CCOC(=O)c1cc2c(=O)n3ccccc3nc2n(C(C)C)c1=NC(=O)c1cc2ccccc2o1	/	/	i	i
CCOC(=O)c1[nH]c2cc(OC)c(OC)cc2c1NC(=O)CN(C)C1CCCCC1	?	2.4%	7.31µM*	?
O=C(NCCCN1CCOCC1)c1ccc(Cl)c([N+](=O)[O-])c1	13.0%	15.0%	i	i
O=S(Cc1ccc(Cl)cc1)CC(O)COCc1ccc(Cl)cc1 (stereo not drawn)	-21.0%	-4.0%	16.4µM*	i
Cc1ccc(S(=O)(=O)N2CCN(C(=O)[C@H](Cc3ccccc3)NC(=O)c3ccco3)CC2)cc1C	-13.5%	-2.6%	11.6µM*	i
CCOC(=O)c1cc(C#N)c(SC(C(=O)N2CCCCC2)c2ccccc2)nc1C (stereo not drawn)	/	/	i	i
C/C(=N\Nc1ccc(Cl)c(C(=O)O)c1)c1ccccn1	4.5%	8.8%	i	i
CN(Cc1ccccc1)C(=O)c1[nH]cnc1C(=O)NCc1ccccc1	10.2%	0.0%	i	i
CCCc1nc2ccccc2c(C(=O)OCC(=O)NCc2ccco2)c1CC	-22.9%	-4.5%	5.8µM*	i
Nc1nc2ccc(-c3nc4ccccc4o3)cc2s1	-18.5%	-6.1%	1.03µM*	5.8µM*
O=C(c1cc(Br)ccc1O)N(Cc1ccco1)Cc1cccs1	/	/	i	?
O=C(Nc1ccc(Cl)c(-c2nc3ccccc3[nH]2)c1)c1cccnc1	?	?	20.6µM*	i
